Assay results published in PubChem BioAssay AID588763 (NMMLSC, 2011).
Results with a measured potency or affinity are listed apart. Activity calls are given as the source filed them. The rule behind the calls is not given here.

Molecular target: Beta-2 adrenergic receptor (Homo sapiens) (UniProt P07550)
Assay: beta2AR agonists driving receptor internalization, dose response, cell-based, FAP fluorogen, flow cytometry, cherry pick 1 (AID 588763)

Chain of Beta-2 adrenergic receptor (Homo sapiens) (P07550 whole entry, looked up): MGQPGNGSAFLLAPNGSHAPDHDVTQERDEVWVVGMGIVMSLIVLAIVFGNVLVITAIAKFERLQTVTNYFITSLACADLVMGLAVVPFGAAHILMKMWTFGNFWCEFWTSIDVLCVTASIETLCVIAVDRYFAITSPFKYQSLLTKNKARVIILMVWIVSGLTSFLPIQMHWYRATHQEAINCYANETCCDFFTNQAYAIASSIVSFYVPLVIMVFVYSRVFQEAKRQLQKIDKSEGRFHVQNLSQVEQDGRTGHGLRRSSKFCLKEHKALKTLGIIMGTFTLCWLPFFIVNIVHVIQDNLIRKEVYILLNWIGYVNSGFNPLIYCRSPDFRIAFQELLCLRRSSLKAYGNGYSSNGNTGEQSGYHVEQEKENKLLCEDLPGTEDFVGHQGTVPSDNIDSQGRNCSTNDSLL

Row | Structure (SMILES) | outcome
1 | COc1ccccc1CNC(=O)CCn1c(=O)[nH]c2ccsc2c1=O | inactive
2 | O=C(c1cc2c(ccc3ccccc32)o1)N1CCN(c2ncc(C(F)(F)F)cc2Cl)CC1 | inactive
3 | Cc1cnn(-c2nc(-c3ccccc3)cc(-c3ccccc3)n2)c1 | inactive
4 | CCCC(=O)N1CCN(c2ccc(NC(=O)c3ccc([N+](=O)[O-])o3)cc2Cl)CC1 | inactive
5 | COc1ccc(C)cc1S(=O)(=O)N(C)CC(=O)N1CCN(c2ccccc2)CC1 | inactive
6 | COc1cccc(CN2CCC(Oc3ccc(C(=O)N4CCCCC4)cc3)CC2)c1 | inactive
7 | Cc1ccc(OCc2cc(C(=O)NCc3cc(F)ccc3C)no2)cn1 | inactive
8 | CC(C)c1nc2sc3c(NCc4ccccc4)ncnc3c2c2c1COC(C)(C)C2 | inactive
9 | CC1=NN(C(N)=S)C(=O)C1N=Nc1ccc(F)cc1 (stereo not drawn) | inactive
10 | CC1CCN(C(C(=O)Nc2ccc3c(c2)OCO3)c2ccccc2)CC1 (stereo not drawn) | inactive
11 | COc1ccc(C(CCNCc2ccc(OC(C)C)cc2)c2ccccc2OC)cc1 (stereo not drawn) | inactive
12 | COc1ccc(NC(=O)c2cccc(N3C(=O)c4cccc([N+](=O)[O-])c4C3=O)c2)cc1 | inactive
13 | Cc1cc(S(=O)(=O)N2CCOCC2)ccc1OCC(=O)Nc1cccc(C(F)(F)F)c1 | inactive
14 | O=C(c1cc(COc2ccc(F)cc2Cl)on1)N1CC2C[C@@H]3CC1C[C@H](C2)C3 | inactive
15 | CN(C)c1ccc(-c2nnn(CC(=O)Nc3ccccc3N3CCOCC3)n2)cc1 | inactive
16 | CCOc1ccc(NC(=O)COc2ccc(S(=O)(=O)N3CCOCC3)cc2)cc1 | inactive
17 | C=CCn1c(CCNC(=O)c2cccs2)nnc1SCC(=O)Nc1cccc(Cl)c1C | inactive

Row | Structure (SMILES) | outcome
18 | COc1cccc(OC)c1C(=O)Nc1ccc(NC(=O)c2ccco2)cc1 | inactive
19 | Cc1cccc(-c2nnc(SCc3nc4ccccc4[nH]3)n2Cc2ccco2)c1 | inactive
20 | Cc1ccc(-c2nnc(SCc3nc4ccccc4[nH]3)n2Cc2ccco2)cc1 | inactive
21 | O=C(CCn1c(=O)[nH]c2ccsc2c1=O)NCc1ccc(F)cc1 | inactive
22 | COc1cccc(-c2ccc(NC(=O)C3CCCN(Cc4ccccn4)C3)cc2)c1 (stereo not drawn) | inactive
23 | CC(=O)c1ccc(NC(=O)c2ccc3c(Cl)c4c(nc3c2)CCCC4)cc1 | inactive
24 | Cc1ccc(C(=O)c2cc([N+](=O)[O-])ccc2N2CCCCC2)c(C)c1 | inactive
25 | COc1ccc(OC)c(S(=O)(=O)N(C)CC(=O)N2CCN(c3ccccc3)CC2)c1 | inactive
26 | CSc1nc(SCCO)c2sc3nc(-c4ccco4)c4c(c3c2n1)CC(C)(C)OC4 | inactive
27 | O=C(COc1ccc(S(=O)(=O)N2CCCCC2)cc1)Nc1ccccc1F | inactive
28 | c1ccc(-c2nnc(SCc3nc4ccccc4[nH]3)n2Cc2ccco2)cc1 | inactive
29 | O=C(c1ccc(OC2CCN(Cc3ccccc3C(F)(F)F)CC2)cc1)N1CCCCC1 | inactive
30 | COc1cccc(-c2ccc(NC(=O)C3CCCN(Cc4cnn(C(C)C)c4)C3)cc2)c1 (stereo not drawn) | inactive
31 | CCOc1ccc(NC(=O)Cn2nnc(-c3ccccc3NC(=O)C3CC3)n2)cc1 | inactive
32 | CC(C)CNc1ncnc2c1sc1nc(N3CCOCC3)c3c(c12)CC(C)(C)OC3 | inactive
33 | CN(C)S(=O)(=O)c1cccc(NC(=O)c2ccc(N3CCOCC3)c([N+](=O)[O-])c2)c1 | inactive
